Results filed as inconclusive are left out. Activity calls are given as the source filed them. Unless noted, calls follow the shape of the full dose curve.
Experiments:
[1] = Nuclear factor erythroid 2-related factor 2/antioxidant responsive element (Nrf2/ARE) small molecule agonists: qHTS cell viability counter screen in human keratinocytes (AID 1919968; active = well fitted curve in the direction sought with a large enough effect in the repeat runs; an effect the other way counts as inactive or inconclusive; also: nearly all actives have a fitted effect of over 55% in size)
In short: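 KeratinoSens cells (HaCaT keratinocytes stably carrying an ARE-luciferase reporter) were seeded at 1,500 cells/well and rested 5 h at 37 C/5% CO2. They were then exposed to compounds in DMSO for 23 h. Viability was read by CellTiter-Fluor fluorescence after 1 h.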

[2] = Nuclear factor erythroid 2-related factor 2/antioxidant responsive element (Nrf2/ARE) small molecule agonists: luciferase reporter gene qHTS assay in human keratinocytes (AID 1919969); also: nearly all actives have a fitted effect of over 35% in size; also: potency is read from the fitted curve at half-maximal effect
[3] = target: Gonadotropin-releasing hormone receptor (Homo sapiens) (UniProt P30968); test: Human gonadotropin-releasing hormone receptor (GnRHR) small molecule agonists, calcium flux assay in GnRHR-HEK293 cells (AID 1920063); also: nearly all actives have a fitted effect of over 35% in size
In short: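 HEK293 cells stably expressing human GnRHR were plated 18 h at 37 °C, loaded with calcium dye 1 h at 37 °C, then given compound in agonist mode; fluorescence (Ex/Em 480/540) read kinetically for 3 min at 1 s intervals.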

[4] = target: KiSS-1 receptor (Homo sapiens) (UniProt Q969F8); test: Human kisspeptin (KISS1R) small molecule agonists, calcium flux assay in KISS1R-HEK293 cells (AID 1920064; active = well fitted curve in the direction sought with a large enough effect in the repeat runs; an effect the other way counts as inactive or inconclusive)
In short: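 HEK293 cells stably expressing human KISS1R were plated 18 h at 37 °C, loaded with calcium dye for 1 h at 37 °C, then given compound by pin tool. Fluorescence (Ex/Em 480/540) was read kinetically for 3 min.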

[5] = G protein-coupled receptor (GPCR) small molecule agonists, calcium flux assay: HEK293 wild type cell line counter screen (AID 1920065)
In short: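 Cells were plated and cultured 18 h at 37 C/5% CO2, then loaded with calcium dye for 1 h at 37 C. Compounds in DMSO were pin-transferred in agonist mode, and fluorescence (Ex/Em 480/540) was read kinetically for 3 min at 1 s intervals.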

[6] = p53 small molecule agonists, cell-based qHTS assay with human liver microsomes (AID 1963577)
In short: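 p53RE-bla reporter cells were pre-incubated 5 h at 37 C, then treated with compounds plus human liver microsomes (0.5 mg/mL final) and NADPH (0.5 mg/mL final) for 16 h at 37 C. Beta-lactamase activity was read by LiveBLAzer fluorescence after 2 h at room temperature.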

[7] = p53 small molecule agonists, cell-based qHTS assay with rat liver microsomes (AID 1963578)
In short: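 p53RE-bla cells were exposed to compounds together with rat liver microsomes (0.5 mg/mL final) and NADPH (0.5 mg/mL final) for 16 h at 37 C, then read by LiveBLAzer beta-lactamase fluorescence after 2 h at room temperature.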

[8] = p53 small molecule agonists, cell-based qHTS assay with human liver microsomes: qHTS cell viability counter screen (AID 1963579); also: nearly all actives have a fitted effect of over 45% in size
In short: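 p53RE-bla cells (4,000/well) were pre-incubated 5 h at 37 C, then given compounds in DMSO plus human liver microsomes (0.5 mg/mL final) and NADPH (0.5 mg/mL final) for 16 h at 37 C. Viability was read by CellTiter-Glo luminescence.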

[9] = p53 small molecule agonists, cell-based qHTS assay with rat liver microsomes: qHTS cell viability counter screen (AID 1963580); also: nearly all actives have a fitted effect of over 45% in size
In short: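 Intracellular ATP, by CellTiter-Glo luminescence, defines viability. HCT-116 p53RE-bla cells, 4,000 per well, were compound-treated in the presence of rat liver microsomes and NADPH for 16 h at 37 C.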

[10] = p53 small molecule agonists, cell-based qHTS assay: qHTS cell viability counter screen (AID 1963581); also: nearly all actives have a fitted effect of over 45% in size
In short: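 p53RE-bla HCT-116 cells were exposed to compounds for 16 h at 37 C; after the beta-lactamase FRET read in the same wells, CellTiter-Glo was added and luminescence (intracellular ATP) read after 30 min at room temperature.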

[11] = p53 small molecule agonists, cell-based qHTS assay (AID 1963582; active = well fitted activation curve with a large enough effect in the signal ratio in the repeat runs, not every such curve was filed as active; the % refers to the signal ratio)
In short: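 p53RE-bla beta-lactamase reporter cells rested 5 h at 37 C/5% CO2, then received compounds in DMSO by pin transfer and were incubated 16 h at 37 C. LiveBLAzer B/G FRET substrate was loaded for 2 h at room temperature before fluorescence reading.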

[12] = target: 5-hydroxytryptamine receptor 2A (Homo sapiens) (UniProt P28223); test: 5-hydroxytryptamine receptor 2A (HTR2A) small molecule antagonists, cell-based qHTS assay (AID 1963586); also: nearly all actives have a fitted effect of over 45% in size
In short: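 Antagonist-mode intracellular calcium assay: DOI (4 nM) added after 5 min compound pre-incubation at room temperature to dye-loaded HTR2A-CHO cells. Fluorescence followed for 3 min, sampled every second.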

[13] = target: 5-hydroxytryptamine receptor 2A (Homo sapiens) (UniProt P28223); test: 5-hydroxytryptamine receptor 2A (HTR2A) small molecule agonists, cell-based qHTS assay (AID 1963587); also: nearly all actives have a fitted effect of over 30% in size
In short: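 Kinetic calcium-flux fluorescence (2 min, 1 sec intervals) after compound addition in agonist mode. HTR2A-CHO cells were cultured 18 h, then dye-loaded 1 h at 37 C.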

[14] = target: Muscarinic acetylcholine receptor M1 (Homo sapiens) (UniProt P11229); test: Cholinergic receptor muscarinic 1 (CHRM1) small molecule antagonists, cell-based qHTS assay (AID 1963588); also: nearly all actives have a fitted effect of over 40% in size; also: potency is read from the fitted curve at half-maximal effect
In short: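 CHRM1-CHO calcium-flux assay, antagonist mode. Cells were seeded 18 h, dye-loaded 1 h at 37 C and given compound for 5 min at RT, then acetylcholine was added at 50nM. FDSS fluorescence was read 3 min; 15 concentrations, three runs.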

[15] = cAMP Responsive Elements (CRE) small molecule agonists, cell-based qHTS assay (AID 1963590)
In short: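 CRE-bla HEK 293T cells in DMEM with 10% dialyzed FBS, NEAA, pyruvate and 25 mM HEPES were plated 18 h at 37 C/5% CO2, then exposed to compounds in DMSO for 3 h before LiveBLAzer B/G FRET substrate addition.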

[16] = cAMP Responsive Elements (CRE) small molecule antagonists, cell-based qHTS assay (AID 1963591; active = well fitted inhibition curve with a large enough effect in the signal ratio in the repeat runs, not every such curve was filed as active; the % refers to the signal ratio)
In short: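 CRE-bla HEK293T cells were plated 18 h at 37 °C/5% CO2, pinned with compound in DMSO, then stimulated with NKH477 at 0.25 uM final for 3 h. LiveBLAzer B/G FRET substrate was added and plates incubated 2 h at room temperature.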

[17] = target: Beta-2 adrenergic receptor (Homo sapiens) (UniProt P07550); test: Adrenergic beta2 receptor (ADRB2) small molecule antagonists, cell-based qHTS assay (AID 1963592); also: series mostly up to about 92 µM; nearly all actives have a fitted effect of over 50% in size
In short: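 Cells (CHO, stable ADRB2 overexpression) incubated 18-20hr at 37C; compounds added from DMSO; agonist mix (1nM isoproterenol, 100uM IBMX, 25uM Ro-20-1724) added; 0.5hr RT; d2-cAMP and anti-cAMP-cryptate added; 1hr RT; 665/615 nm read.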

[18] = target: D(2) dopamine receptor (Homo sapiens) (UniProt P14416); test: Dopamine D2 receptor (DRD2) small molecule agonists, cell-based qHTS assay (AID 1963594); also: nearly all actives have a fitted effect of over 35% in size
In short: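 cAMP accumulation in DRD2-HEK293 cells measured by HTRF after 1 h detection; compounds added 10 min before NKH477 (200nM […]) forskolin-analogue stimulation, 30 min at room temperature, with Ro20-1724 present at 0.1 mM final.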

[19] = target: D(2) dopamine receptor (Homo sapiens) (UniProt P14416); test: Dopamine D2 receptor (DRD2) small molecule antagonists, cell-based qHTS assay (AID 1963595; active = well fitted inhibition curve with a large enough effect in the signal ratio in the repeat runs, with a control signal flat; the % refers to the signal ratio)
In short: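 In this cell-based antagonist screen, compounds act for 10 min at room temperature before a 30 min challenge with 12 nM quinpirole and 200 nM NKH477. cAMP is quantified by HTRF competition in DRD2-HEK293 cells containing 0.1 mM Ro20-1724.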

[20] = target: Muscarinic acetylcholine receptor M1 (Homo sapiens) (UniProt P11229); test: Cholinergic receptor muscarinic 1 (CHRM1) small molecule agonists, cell-based qHTS assay (AID 1963589); also: nearly all actives have a fitted effect of over 35% in size
In short: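 CHO cells stably expressing human CHRM1, seeded 18 h at 37 C/5% CO2, dye-loaded 1 h at 37 C, then given compound in agonist mode; intracellular calcium fluorescence read kinetically at 1 s intervals. Fifteen concentrations, three independent runs.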
% is scaled to controls: 0 for no effect and ±100 for the full control effect.

Sequence of D(2) dopamine receptor (Homo sapiens) (P14416 whole entry, looked up): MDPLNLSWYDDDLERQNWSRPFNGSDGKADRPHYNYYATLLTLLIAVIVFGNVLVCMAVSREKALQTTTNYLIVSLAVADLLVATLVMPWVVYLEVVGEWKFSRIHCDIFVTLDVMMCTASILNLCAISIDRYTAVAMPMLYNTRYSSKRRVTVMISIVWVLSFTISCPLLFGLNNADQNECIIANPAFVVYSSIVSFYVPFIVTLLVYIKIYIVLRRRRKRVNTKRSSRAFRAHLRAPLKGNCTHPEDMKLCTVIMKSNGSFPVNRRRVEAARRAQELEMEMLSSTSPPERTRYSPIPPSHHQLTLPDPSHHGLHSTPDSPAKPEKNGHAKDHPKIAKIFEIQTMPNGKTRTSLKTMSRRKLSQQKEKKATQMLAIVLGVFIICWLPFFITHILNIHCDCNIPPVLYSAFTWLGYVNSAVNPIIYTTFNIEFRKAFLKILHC
Sequence of Beta-2 adrenergic receptor (Homo sapiens) (P07550 whole entry, looked up): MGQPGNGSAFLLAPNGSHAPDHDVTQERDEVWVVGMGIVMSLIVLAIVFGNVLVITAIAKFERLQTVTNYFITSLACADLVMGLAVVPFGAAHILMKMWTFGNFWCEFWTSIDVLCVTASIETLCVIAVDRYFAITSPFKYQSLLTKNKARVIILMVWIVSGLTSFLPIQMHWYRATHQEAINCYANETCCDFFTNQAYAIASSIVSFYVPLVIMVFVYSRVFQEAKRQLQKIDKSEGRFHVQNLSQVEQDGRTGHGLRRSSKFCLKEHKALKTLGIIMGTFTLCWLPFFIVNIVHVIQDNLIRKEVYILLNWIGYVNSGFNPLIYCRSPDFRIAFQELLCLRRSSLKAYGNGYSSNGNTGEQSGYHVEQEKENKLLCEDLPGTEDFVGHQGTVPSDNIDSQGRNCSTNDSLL
Sequence of KiSS-1 receptor (Homo sapiens) (Q969F8 whole entry, looked up): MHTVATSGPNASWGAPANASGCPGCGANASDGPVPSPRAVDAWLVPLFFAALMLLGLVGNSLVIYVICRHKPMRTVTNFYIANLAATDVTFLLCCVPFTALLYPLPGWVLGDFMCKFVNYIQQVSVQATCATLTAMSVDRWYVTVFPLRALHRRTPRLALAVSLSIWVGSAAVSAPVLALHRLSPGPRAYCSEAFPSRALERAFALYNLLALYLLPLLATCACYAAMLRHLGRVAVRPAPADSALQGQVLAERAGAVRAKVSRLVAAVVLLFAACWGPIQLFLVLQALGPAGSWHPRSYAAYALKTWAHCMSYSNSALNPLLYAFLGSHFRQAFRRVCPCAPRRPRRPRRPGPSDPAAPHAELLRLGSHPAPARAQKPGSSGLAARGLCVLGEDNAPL
Sequence of Gonadotropin-releasing hormone receptor (Homo sapiens) (P30968 whole entry, looked up): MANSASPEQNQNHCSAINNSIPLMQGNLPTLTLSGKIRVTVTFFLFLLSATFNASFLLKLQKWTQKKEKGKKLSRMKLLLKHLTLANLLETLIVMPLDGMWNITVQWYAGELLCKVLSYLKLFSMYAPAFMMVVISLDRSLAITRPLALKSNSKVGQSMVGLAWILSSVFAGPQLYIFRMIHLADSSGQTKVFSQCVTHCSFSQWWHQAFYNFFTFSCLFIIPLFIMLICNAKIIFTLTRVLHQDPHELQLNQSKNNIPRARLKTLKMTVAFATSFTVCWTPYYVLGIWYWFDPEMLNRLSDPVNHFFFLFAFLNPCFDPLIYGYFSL
Sequence of Muscarinic acetylcholine receptor M1 (Homo sapiens) (P11229 whole entry, looked up): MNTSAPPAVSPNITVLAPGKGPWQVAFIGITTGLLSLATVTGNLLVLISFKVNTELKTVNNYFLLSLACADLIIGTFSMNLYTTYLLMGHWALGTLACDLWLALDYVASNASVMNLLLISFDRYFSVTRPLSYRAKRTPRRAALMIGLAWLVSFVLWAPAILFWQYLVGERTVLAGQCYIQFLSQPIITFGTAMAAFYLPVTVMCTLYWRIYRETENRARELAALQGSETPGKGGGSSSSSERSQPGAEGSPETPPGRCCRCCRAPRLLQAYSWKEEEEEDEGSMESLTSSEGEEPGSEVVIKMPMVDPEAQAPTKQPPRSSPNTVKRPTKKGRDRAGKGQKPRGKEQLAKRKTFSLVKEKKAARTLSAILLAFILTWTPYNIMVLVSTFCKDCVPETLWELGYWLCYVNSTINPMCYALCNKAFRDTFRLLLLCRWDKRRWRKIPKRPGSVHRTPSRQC
Sequence of 5-hydroxytryptamine receptor 2A (Homo sapiens) (P28223 whole entry, looked up): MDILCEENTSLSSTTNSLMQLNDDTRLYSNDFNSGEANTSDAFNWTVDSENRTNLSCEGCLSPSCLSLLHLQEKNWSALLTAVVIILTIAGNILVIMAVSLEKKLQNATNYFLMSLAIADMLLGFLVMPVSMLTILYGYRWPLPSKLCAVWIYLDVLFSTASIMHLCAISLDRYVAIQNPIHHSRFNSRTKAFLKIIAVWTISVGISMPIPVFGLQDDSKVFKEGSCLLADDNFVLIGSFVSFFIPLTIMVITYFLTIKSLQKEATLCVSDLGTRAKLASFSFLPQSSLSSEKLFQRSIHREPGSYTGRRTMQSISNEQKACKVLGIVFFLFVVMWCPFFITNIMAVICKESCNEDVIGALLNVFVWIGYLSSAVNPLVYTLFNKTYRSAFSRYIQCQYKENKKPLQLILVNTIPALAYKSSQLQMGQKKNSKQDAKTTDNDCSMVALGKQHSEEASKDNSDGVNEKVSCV

CC(NN)c1ccccc1 (stereo not drawn)
inactive: activity change, negative = cytotoxicity [1] -0.107% [at 19 µM] | activity, positive = activation [2] -1.07% [at 19 µM] | activity change [3] -0.677% [at 11.8 µM, active compounds read high] | activation [4] -0.175% [at 15.8 µM] | activation [5] -1.16% [at 11.8 µM] | activation [6] -2.41% [at 13.5 µM] | activation [7] -0.8% [at 13.6 µM] | activity change, negative = cytotoxicity [8] -4.08% [at 13.5 µM] | activity change, negative = cytotoxicity [9] 2.75% [at 13.5 µM] | activity change, negative = cytotoxicity [10] 23.1% [at 13.5 µM] | activation [11] -1.5% [at 13.5 µM] | activity, negative = inhibition [12] 14.8% [at 12.7 µM] | activation [13] 1.19% [at 15.9 µM] | activity, negative = inhibition [14] 10.3% [at 12.6 µM] | activation [15] -0.272% [at 19 µM] | activity change, negative = inhibition [16] -6.39% [at 18.9 µM] | activity change, negative = inhibition [17] 10.7% [at 19 µM] | activation [18] 12.1% [at 19 µM] | activity change, negative = inhibition [19] 4.23% [at 18.9 µM]

CC(C)(c1ccc(Oc2ccc3c(c2)C(=O)OC3=O)cc1)c1ccc(Oc2ccc3c(c2)C(=O)OC3=O)cc1
inactive: Potency [1] | Potency [2] | Potency [3] | outcome [4] | outcome [5] | Potency [6] | Potency [7] | Potency [8] | Potency [9] | Potency [10] | Potency [11] | Potency [12] | Potency [13] | Potency [15] | Potency [16] | Potency [17] | Potency [19]
active: Potency [14] 37.3 µM

CC[C@H](NC(=O)c1cc(F)ccc1NS(=O)(=O)c1cccc2cccnc12)c1ccccc1
inactive: Potency [1] | Potency [2] | Potency [3] | outcome [4] | outcome [5] | Potency [6] | Potency [7] | Potency [8] | Potency [9] | Potency [10] | Potency [11] | Potency [12] | Potency [13] | Potency [14] | Potency [20] | Potency [18] | Potency [19]

CC1CCc2c(N3CCC(O)CC3)c(F)cc3c(=O)c(C(=O)O)cn1c23 (stereo not drawn)
inactive: Potency [1] | Potency [2] | Potency [3] | outcome [4] | outcome [5] | Potency [6] | Potency [7] | Potency [8] | Potency [9] | Potency [10] | Potency [11] | Potency [12] | Potency [13] | Potency [14] | Potency [20] | Potency [17] | Potency [18]

O=C(O)C(Cc1cc(I)c(O)c(I)c1)c1ccccc1 (stereo not drawn)
inactive: Potency [1] | Potency [2] | Potency [3] | outcome [4] | outcome [5] | Potency [6] | Potency [7] | Potency [8] | Potency [9] | Potency [10] | Potency [11] | Potency [12] | Potency [13] | Potency [14] | Potency [20] | Potency [17] | Potency [18]

CC/C=C\CCOC(=O)c1ccccc1
inactive: Potency [1] | Potency [2] | Potency [3] | outcome [4] | outcome [5] | Potency [6] | Potency [7] | Potency [8] | Potency [9] | Potency [10] | Potency [11] | Potency [12] | Potency [13] | Potency [14] | Potency [15] | Potency [16] | Potency [17] | Potency [18] | Potency [19]

C=CC(=O)OCCOC(=O)CCC(=O)O
active: Potency [2] 61.1 µM
inactive: Potency [1] | Potency [3] | outcome [4] | outcome [5] | Potency [6] | Potency [7] | Potency [8] | Potency [9] | Potency [10] | Potency [11] | Potency [12] | Potency [13] | Potency [14] | Potency [20] | Potency [18] | Potency [19]

Nc1cc(C(=O)O)ccc1Cl
inactive: Potency [1] | Potency [2] | Potency [3] | outcome [4] | outcome [5] | Potency [6] | Potency [7] | Potency [8] | Potency [9] | Potency [10] | Potency [11] | Potency [12] | Potency [13] | Potency [14] | Potency [15] | Potency [16] | Potency [17] | Potency [18] | Potency [19]

From PubChem BioAssay (Tox21)
